Results from PubChem BioAssay (Tox21).
Records with an inconclusive call do not appear. Activity calls are given as the source filed them. Unless noted, the call rests on the fitted dose curve; in most records, active means well fitted curve in the direction sought with a large enough effect in the repeat runs; inconclusive means weak or mixed curves; inactive means no such curve, though single readings can be large; an effect the other way counts as inactive or inconclusive.

Key:
[1] = qHTS assay to identify small molecule antagonists of the estrogen receptor alpha (ER-alpha) signaling pathway using the BG1 cell line in the presence of 0.1 nM 17-beta-estradiol - cell viability counter screen (AID 1259241); further: nearly all actives have a fitted effect of over 40% in size; further: potency means the concentration at half of the fitted maximal effect
Outline: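 Estradiol-stimulated (0.1 nM) VM7Luc4E2 cells exposed to compounds 22 hr; viability measured by fluorescence of cleaved CellTiter-Fluor substrate after 30 min.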

[2] = qHTS assay to identify small molecule antagonists of the androgen receptor (AR) signaling pathway using the MDA cell line in the presence of 0.5 nM R1881 - cell viability counter screen (AID 1259242); further: nearly all actives have a fitted effect of over 45% in size
Outline: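 Steps: plate MDA-kb2 cells, rest 5 hr at 37C without CO2; pin in compounds in DMSO; add R1881 to 0.5 nM final; incubate 16 hr; add CellTiter-Fluor, 30 min; read fluorescence.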

[3] = biological target: Estrogen receptor (Homo sapiens) (UniProt P03372); test: qHTS assay to identify small molecule antagonists of the estrogen receptor alpha (ER-alpha) signaling pathway using the BG1 cell line in the presence of 0.1 nM 17-beta-estradiol (AID 1259244); further: nearly all actives have a fitted effect of over 50% in size
Outline: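 Antagonist mode: compounds in DMSO are pinned onto VM7Luc4E2 reporter cells, 0.1 nM final 17beta-estradiol is added, and after 22 h at 37C luciferase luminescence is measured with ONE-Glo.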

[4] = qHTS assay to identify small molecule phospholipidosis (PLD) inducers (AID 1259344; active means well fitted curve in the direction sought with a large enough effect; an effect the other way counts as inactive or inconclusive)
Outline: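 Phospholipid accumulation was scored by imaging: fixed, Hoechst-counterstained HepG2 cells stained with LipidTOX Red after 24 h compound exposure at 37 C. Read-outs were pit count and pit intensity per well or per cell, with amiodarone and DMSO controls.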

[5] = qHTS assay to identify small molecule HDAC inhibitors (AID 1259364);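 further: wild-type HCT-116 cells with endogenous class I/II HDAC activity; top concentration of the series differs between compounds; nearly all actives have a fitted effect of over 45% in size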
Outline: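 Cells (HCT-116, wild type) are seeded at 1,500 per well, incubated overnight, treated with compound in DMSO for 2 hr, then developed with HDAC-Glo I/II reagent for 30 min at room temperature.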

[6] = qHTS assay to identify small molecule HDAC inhibitors - cell viability counter screen (AID 1259365); further: series mostly up to about 92 µM; nearly all actives have a fitted effect of over 50% in size
Outline: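 After overnight seeding at 1,500 cells per well, wild-type HCT-116 cultures took up compounds in DMSO for 2hr at 37 C. Viable cell content came from luminescence with CellTiter-Glo.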

[7] = qHTS assay to identify small molecule agonists of the sonic hedgehog signaling (Shh) pathway - cell viability counter screen (AID 1259366); further: nearly all actives have a fitted effect of over 50% in size
Outline: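 Same-well cytotoxicity read. Gli1-Luc reporter 3T3 cells; compounds 24hr, 37C/5% CO2; CellTiter-Fluor fluorescence.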

[8] = qHTS assay to identify small molecule antagonists of the sonic hedgehog signaling (Shh) pathway - cell viability counter screen (AID 1259367); further: nearly all actives have a fitted effect of over 55% in size; further: potency means the concentration at half of the fitted maximal effect
Outline: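 Viability was read by CellTiter-Fluor fluorescence in the same wells, reagent added 23 hr into compound treatment and incubated 1 hr at 37C. The 3T3 Gli1-Luc reporter cells (2,000/well) received conditioned medium after compound and ran 24 hr.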

[9] = qHTS assay to identify small molecule agonists of the sonic hedgehog signaling (Shh) pathway (AID 1259368; calls by dose curve;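 further: NIH/3T3-derived 3T3Gli1-Luc cells carrying a stable Gli1-driven firefly luciferase reporter; series mostly up to about 92 µM; nearly all actives have a fitted effect of over 15% in size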)
Outline: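 Cells of a mouse NIH/3T3 clone stably expressing luciferase under the Gli1 transcriptional response element are exposed to test chemicals for 24 hr at 37 C. Pathway activation is detected as a rise in luminescence.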
On the % scale 0 is the no-effect control and ±100 the full control effect.

Sequence of Estrogen receptor (Homo sapiens) (P03372 whole entry, looked up): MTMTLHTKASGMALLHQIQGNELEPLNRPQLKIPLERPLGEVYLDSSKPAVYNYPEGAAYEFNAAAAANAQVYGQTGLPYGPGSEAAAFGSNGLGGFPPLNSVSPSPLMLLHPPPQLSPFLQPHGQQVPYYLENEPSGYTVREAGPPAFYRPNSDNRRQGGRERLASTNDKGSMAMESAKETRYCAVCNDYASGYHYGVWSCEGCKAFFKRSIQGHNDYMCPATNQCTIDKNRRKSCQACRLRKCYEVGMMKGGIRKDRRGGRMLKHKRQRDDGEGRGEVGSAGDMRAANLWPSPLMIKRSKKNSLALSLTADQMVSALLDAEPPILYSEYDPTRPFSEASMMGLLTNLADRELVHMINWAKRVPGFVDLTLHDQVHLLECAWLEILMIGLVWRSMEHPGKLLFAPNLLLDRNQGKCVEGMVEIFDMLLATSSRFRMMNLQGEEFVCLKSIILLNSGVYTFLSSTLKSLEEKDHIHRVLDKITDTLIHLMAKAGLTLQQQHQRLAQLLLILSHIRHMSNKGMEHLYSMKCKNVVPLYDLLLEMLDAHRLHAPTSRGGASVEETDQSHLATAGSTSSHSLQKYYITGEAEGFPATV

O=c1oc2c(O)c(O)cc3c(=O)oc4c(O)c(O)cc1c4c23
inactive: activity change, negative = cytotoxicity [1] 3.69% [at 19 µM] | viability change, negative = cytotoxic [2] -6.98% [at 19 µM] | activity change, negative = inhibition [3] 1.12% [at 19 µM] | outcome [4] | activity change, negative = inhibition [5] -0.133% [at 19 µM] | activity change, negative = cytotoxicity [6] 2.83% [at 19 µM] | viability change, negative = cytotoxic [7] -17.2% [at 19 µM] | viability change, negative = cytotoxic [8] 1.3% [at 19 µM] | activity change [9] -1.7% [at 18.9 µM, hits give high values]

CN1CCN(C2=Nc3ccccc3Oc3ccc(Cl)cc32)CC1
inactive: Potency [1] | outcome [2] | Potency [3] | outcome [4] | Potency [5] | outcome [6] | Potency [9]

C[C@]12CCC(=O)C=C1CC[C@@H]1[C@@H]2CC[C@@]2(C)[C@H]1CC[C@]2(O)C(=O)CO
inactive: Potency [1] | outcome [2] | Potency [3] | outcome [4] | Potency [5] | outcome [6] | Potency [7] | Potency [9]

COc1nc(C)nc(NC(=O)NS(=O)(=O)c2ccccc2OCCCl)n1
inactive: Potency [1] | outcome [2] | Potency [3] | Potency [5] | outcome [6] | Potency [7] | Potency [8] | Potency [9]

CC(=O)N(CC(O)CN(C(C)=O)c1c(I)c(C(=O)NCC(O)CO)c(I)c(C(=O)NCC(O)CO)c1I)c1c(I)c(C(=O)NCC(O)CO)c(I)c(C(=O)NCC(O)CO)c1I (stereo unspecified)
inactive: Potency [1] | outcome [2] | Potency [3] | outcome [4] | Potency [5] | outcome [6] | Potency [7] | Potency [8] | Potency [9]

COc1cc(N)c(Cl)cc1C(=O)NC1CCN(Cc2ccccc2)CC1
inactive: Potency [1] | outcome [2] | Potency [3] | outcome [4] | Potency [5] | Potency [7] | Potency [8] | Potency [9]

NS(=O)(=O)c1cc(-c2nn[nH]n2)c(NCc2cccs2)cc1Cl
inactive: Potency [1] | outcome [2] | Potency [3] | outcome [4] | Potency [5] | Potency [7] | Potency [9]

CCCCN1C[C@H](O)[C@@H](O)[C@H](O)[C@H]1CO
inactive: Potency [1] | outcome [2] | Potency [3] | outcome [4] | Potency [5] | outcome [6] | Potency [7] | Potency [9]

CS(=O)(=O)c1ccc([C@@H](O)[C@@H](CF)NC(=O)C(Cl)Cl)cc1
inactive: Potency [1] | outcome [2] | Potency [3] | outcome [4] | Potency [5] | Potency [7] | Potency [8] | Potency [9]

CCCNC(C)C(=O)Nc1c(C)csc1C(=O)OC (stereo unspecified)
inactive: Potency [1] | outcome [2] | Potency [3] | outcome [4] | Potency [5] | outcome [6] | Potency [7] | Potency [8] | Potency [9]

CCCCC1CCC(=O)O1 (stereo unspecified)
inactive: Potency [1] | outcome [2] | Potency [3] | Potency [5] | outcome [6] | Potency [7] | Potency [8] | Potency [9]

O=C1CCCCCCCCCCC(=O)OCCO1
inactive: Potency [1] | outcome [2] | Potency [3] | Potency [5] | outcome [6] | Potency [7] | Potency [8] | Potency [9]

CN1CCN(c2c(F)cc3c(=O)c(C(=O)O)cn4c3c2SCC4)CC1
inactive: Potency [1] | outcome [2] | Potency [3] | outcome [4] | Potency [5] | outcome [6] | Potency [7] | Potency [8] | Potency [9]

COc1ccc(S(=O)(=O)Nc2nnc(CC(C)C)s2)cc1
inactive: Potency [1] | outcome [2] | Potency [3] | outcome [4] | Potency [5] | outcome [6] | Potency [7] | Potency [8] | Potency [9]

CCOc1ccc(OCC)c(Cl)c1
inactive: Potency [1] | outcome [2] | Potency [3] | Potency [5] | outcome [6] | Potency [7] | Potency [8] | Potency [9]

CCN(CC)CC1CCCCN1CC(=O)N1c2ccccc2C(=O)Nc2cccnc21 (stereo unspecified)
inactive: Potency [1] | outcome [2] | Potency [3] | outcome [4] | Potency [5] | outcome [6] | Potency [7] | Potency [8] | Potency [9]

CCN(CC)CCOc1ccc(Cc2ccccc2)cc1
inactive: Potency [1] | outcome [2] | Potency [3] | outcome [4] | Potency [5] | outcome [6] | Potency [7] | Potency [8] | Potency [9]

Cc1cc2c(s1)Nc1ccccc1N=C2N1CCN(C)CC1
active: Potency [1] 13.3 µM | Potency [8] 5.31 µM
inactive: outcome [2] | Potency [3] | outcome [4] | Potency [5] | outcome [6] | Potency [9]

c1ccc(CN(CC2=NCCN2)c2ccccc2)cc1
inactive: Potency [1] | outcome [2] | Potency [3] | outcome [4] | Potency [5] | outcome [6] | Potency [7] | Potency [8] | Potency [9]

CCCNC(C)(C)COC(=O)c1ccccc1
inactive: Potency [1] | outcome [2] | Potency [3] | outcome [4] | Potency [5] | outcome [6] | Potency [7] | Potency [8] | Potency [9]

Cc1c(-c2ccccc2)oc2c(C(=O)OCCN3CCCCC3)cccc2c1=O
inactive: Potency [1] | outcome [2] | Potency [3] | outcome [4] | Potency [5] | outcome [6] | Potency [7] | Potency [8] | Potency [9]

CCN[C@H]1CN(CCCOC)S(=O)(=O)c2sc(S(N)(=O)=O)cc21
inactive: Potency [1] | outcome [2] | Potency [3] | outcome [4] | Potency [5] | outcome [6] | Potency [7] | Potency [9]

O=C(O)c1ccccc1Nc1cc(Cl)ccc1C(=O)O
inactive: activity change, negative = cytotoxicity [1] -25.8% [at 19 µM] | viability change, negative = cytotoxic [2] -0.133% [at 19 µM] | activity change, negative = inhibition [3] -11% [at 19 µM] | PLD induction [4] -4.32% [at 7.66 µM] | activity change, negative = inhibition [5] -1.95% [at 19 µM] | activity change, negative = cytotoxicity [6] -5.17% [at 19 µM] | activity change [9] -0.0136% [at 18.9 µM, hits give high values]
